Screens: PubChem BioAssay, Paczesny and Yang Labs, IUPUI and University of Michigan
ST2 IL33 inh – inhibitors of human ST2 (IL1RL1) binding to IL-33, primary screen, biochemical, AlphaLISA; Interleukin-1 receptor-like 1 (Homo sapiens), Q01638; AlphaLISA ST2-Fc/biotin-IL-33 interaction, 1 h; inhibition, % for hits at 17 µM; hit rate 2.3% among 78,000; AID 1259354, 2018; in the data active means inhibition above about 30%
Target sequence (Q01638 whole entry, looked up): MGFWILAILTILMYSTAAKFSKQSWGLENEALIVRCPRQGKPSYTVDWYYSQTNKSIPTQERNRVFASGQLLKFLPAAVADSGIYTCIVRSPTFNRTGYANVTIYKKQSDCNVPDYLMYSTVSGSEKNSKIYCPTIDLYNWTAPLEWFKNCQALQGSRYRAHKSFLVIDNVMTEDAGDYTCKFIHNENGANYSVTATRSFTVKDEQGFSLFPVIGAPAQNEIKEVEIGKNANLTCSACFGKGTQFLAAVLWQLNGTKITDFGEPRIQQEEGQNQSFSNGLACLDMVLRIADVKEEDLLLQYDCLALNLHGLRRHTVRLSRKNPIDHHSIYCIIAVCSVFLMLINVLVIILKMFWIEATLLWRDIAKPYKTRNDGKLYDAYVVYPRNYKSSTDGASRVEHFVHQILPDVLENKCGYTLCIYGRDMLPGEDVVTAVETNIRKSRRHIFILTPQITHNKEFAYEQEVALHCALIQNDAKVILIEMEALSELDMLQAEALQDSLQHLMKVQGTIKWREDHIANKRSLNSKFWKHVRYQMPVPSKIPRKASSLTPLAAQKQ
Of the large screens only hits and unclear results are named; the others gave an inactive call; ! = a repeat was not active. Many of the other results were omitted from the sample, so hits are more common in it than they were.

CC(=O)Nc1ccc(S(=O)(=O)Nc2ccccc2Cl)cc1	none
COc1ccc(Cl)cc1-c1nc(-c2nonc2N)no1	none
CC(=O)Nc1ccccc1NC(=O)c1ccc(Br)cc1	none
CCn1nc(CC(C)C)cc1C(=O)N1Cc2cnn(CCO)c2C1	none
COc1ccc(S(=O)(=O)NCc2ccccc2)c2ccccc12	none
CCOc1ccc(CNC(=O)CN2C(=O)C(CC)=C(c3ccc(OC)cc3)S2(=O)=O)cc1	none
CC(C)CCNC(=O)CCS(=O)(=O)c1cccc2nonc12	ST2 IL33 inh 60%
CC(C)Cc1n[nH]c2c1CN(C(=O)c1ccc3c(c1)CCO3)CC2	none
CN(C)N1C(=O)CC(n2cnc3ccccc32)C1=O (stereo not drawn)	none
CCSc1sc(CC)c(C(=O)O)c1C=O	none
Oc1oc(-c2ccc(Cl)cc2)nc1C=Nc1ccc(Br)cc1	none
CCOc1ccc(-c2nc(SCC(=O)NCCC(C)C)n3[nH]c(=O)cc3n2)cc1	none
Cc1cc(NC(=O)CN2C(=O)c3ccccc3S2(=O)=O)ccc1Br	none
Cc1ccc(C2C3=C(Nc4c2c(=O)[nH]c(=O)n4C)c2ccccc2C3=O)cc1 (stereo not drawn)	ST2 IL33 inh 38.0%
OCc1cc2ccccc2nc1-c1cc(O)cc(CCC2CCCCN2)c1 (stereo not drawn)	none
Cc1ccc(-c2csc(/C(C#N)=C/c3ccc(Br)o3)n2)c(C)c1	ST2 IL33 inh 60%
CCN(CC)CCNC(=O)c1cn(C)c(=O)c2c1c1ccccc1n2C	none
COc1cccc(NC(=O)C(=O)NCc2ccc(C)cc2)c1	none
N#CSC(C#N)Cc1ccccc1 (stereo not drawn)	ST2 IL33 inh 33%
Oc1oc(-c2ccc(Br)cc2)nc1C=Nc1ccc(Cl)cc1Cl	none
CCSCCOC(=O)C1=C(C)NC(=O)NC1c1cccc(O)c1 (stereo not drawn)	none
Cc1ccc(N(CC(=O)Nc2ccc(C(N)=O)cc2)S(=O)(=O)c2ccccc2)c(C)c1	none
CC1=C(C(=O)Nc2ccc(C)cc2C)C(c2cccs2)n2nnnc2N1 (stereo not drawn)	none
CS(=O)(=O)N1CCC(CCC(=O)NC2CCN(Cc3ccccc3)C2)CC1 (stereo not drawn)	none
N=C1S/C(=C/c2ccc(-c3ccccc3[N+](=O)[O-])o2)C(=O)N1c1nonc1N	none
Cc1ccc(N=C2NC(=O)C(Cc3ccccc3)S2)cc1 (stereo not drawn)	none
N#Cc1nc(-c2ccc(Cl)cc2)oc1NCc1ccco1	ST2 IL33 inh 35%!
NC(=O)Cn1c(=O)n(CCCC(=O)NCc2ccco2)c(=O)c2sccc21	none
COc1cccc(NC(=O)/C(C#N)=C\c2cn(Cc3ccc(F)cc3)c3ccccc23)c1	none
COc1ccc(N=C2NC(=O)C(CO)(CO)S2)cc1	none
O=C(NC[C@H]1O[C@@H](CO)[C@@H](O)[C@H]1N1CCN(c2cccc(C(F)(F)F)c2)CC1)c1cccc(F)c1	none
Cc1ccc(C)c(OC(C)C(=O)NCC2(Cn3cccn3)CC2)c1 (stereo not drawn)	none
O=C(c1coc(CN2CCN(C/C=C/c3ccccc3)CC2)n1)N1C[C@H]2CC[C@@H]1C2	none
CCOC(=O)c1c(C)n(C)c2ccc(OC(=O)c3ccccc3Br)cc12	none
O[C@@H]1C[C@@H](c2nc(-c3ccc(C(F)(F)F)cc3)no2)N(Cc2cc3ccccc3o2)C1	none
COc1ccc(C2=NN(S(=O)(=O)c3ccc(C)cc3)C(c3ccc(F)cc3)C2)cc1OC (stereo not drawn)	none
CCOc1cc(C2C3=C(Nc4c2c(=O)n(C)c(=O)n4C)c2ccccc2C3=O)ccc1O (stereo not drawn)	none
CCCOc1ccc(-c2nc3s/c(=C\c4ccc(OC)c(OC)c4)c(=O)n3n2)cc1	none
O=[N+]([O-])c1ccccc1Oc1ccccc1	ST2 IL33 inh 30%
Cc1ccc(NS(=O)(=O)c2c(C)noc2C)c(C)c1	none
COc1ccc(-c2nc3s/c(=C\c4ccc(N(C)C)cc4)c(=O)n3n2)cc1	none
CC(Oc1ccccc1)C(=O)Nc1cccc(Cl)c1 (stereo not drawn)	none
O=C(Nc1ccccc1-c1ccccc1)c1ccc([N+](=O)[O-])cc1Cl	none
COc1ccc(OCC(=O)Nc2ccc(C)c(OCc3cc(=O)n4ccc(C)cc4n3)c2)cc1	none
CC(C)Cc1ccc(C(C)C(N)=O)cc1 (stereo not drawn)	none
CCC(Cc1ccccc1)NC(C)=O (stereo not drawn)	none
NC(=O)CCNC(=O)C1=C[C@@H](NC(=O)Cc2cccs2)[C@@H](O)[C@H](O)C1	none
COc1cccc(C(=O)Nc2ccccc2C(=O)NC2CCCCC2)c1	none
NNc1nnc2c(n1)[nH]c1ccccc12	ST2 IL33 inh 31.0%
CN(C)c1ccc(/C=C2\N=C(c3ccccc3Br)OC2=O)cc1	ST2 IL33 inh 41%
COc1cccc(C(=O)c2c[nH]c3ccc(F)cc3c2=O)c1	none
COc1ccc(-c2nc(-c3cccc([N+](=O)[O-])c3)no2)cc1	none
COc1ccc(C(=O)Nc2cccc(NC(=O)c3ccccc3Cl)c2)cc1[N+](=O)[O-]	none
CCOc1ccc(-c2nc3s/c(=C\c4ccc(C)cc4)c(=O)n3n2)cc1	none
CCC(=O)N1CCc2cc(Br)cc(S(=O)(=O)NCCCN(C)C)c21	none
O=C1CC(N2CCCCCC2)C(=O)N1c1ccc(Br)cc1Br (stereo not drawn)	none
Cc1ccc(C)n1-c1ccc(OCC(=O)O)cc1	ST2 IL33 inh 64.0%
CCOC(=O)c1c(C)oc2cc(Br)c(OCc3ccccc3)cc12	none
COc1ccc(NC(=O)c2ccc([N+](=O)[O-])cc2)c(OC)c1	none
CC(C)Oc1ccc(C(O)=C2C(=O)C(=O)N(c3ccccn3)C2c2cccs2)cc1 (stereo not drawn)	none
CS(=O)(=O)N1CCC(Oc2ccccc2C(=O)NCCCn2cccn2)CC1	none
CCN(CC)S(=O)(=O)c1ccc(NC(=O)c2cccc(S(=O)(=O)N3CCCC3)c2)cc1	none
Cc1cc2c3c(c1)C1C=CCC1C(C(=O)O)N3CC1CC=CC21 (stereo not drawn)	ST2 IL33 inh 33%
Cc1ccc(N2C(=O)CC(NCC(C)c3ccccc3)C2=O)cc1 (stereo not drawn)	none
O=C(CO)NCC1CCN(Cc2ccccc2F)C1 (stereo not drawn)	none
Cc1cccc(OCC(=O)Nc2ccc(F)cc2)c1C	none
CC(C)(C)c1ccc(-c2cc(C[C@H]3CNCC[C@H]3CC(=O)NCc3ccccc3)no2)cc1	none
O=C(CSc1nc2ccccc2o1)Nc1ccccc1	none
O=C(NCc1ccco1)c1cccn2c(=O)c3cc4ccccc4cc3nc12	none
NC1=C(N2CCCCC2)C(=O)c2ccccc2C1=O	ST2 IL33 inh 71.0%
O=C1C2C3CC(C(Br)C3Br)C2C(=O)N1c1ccc(O)cc1 (stereo not drawn)	none
CCn1cc(C(=O)N2CCN(C)CC2)c2cc(OC)c(OC)cc2c1=O	none
COc1ccc(Br)cc1/C=C1\N=C(c2ccc(OC)c([N+](=O)[O-])c2)OC1=O	none
Nc1ncnc(N2CCCCCC2)c1[N+](=O)[O-]	none
Cc1ccc(/C=C2/SC(=Nc3ccccc3)NC2=O)c(C)c1	ST2 IL33 inh 35%
CN(C)S(=O)(=O)c1ccc(C(=O)Nc2c3c(nn2C(C)(C)C)CS(=O)C3)cc1 (stereo not drawn)	none
CNC(=O)c1ccc(CNC(=O)c2cccc(-c3ccccc3OC)c2)o1	none
